Laboratory results published in PubChem BioAssay.
Calls of active or inactive are those of the source.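 How the source made its calls, unless noted: active means visually confirmed hit in the image check and inhibition above 20%; inconclusive means visually confirmed hit but inhibition not above 20%; inactive means no visual hit in the image check.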

Columns and labels:
[1] = inhibitors of TNFa-induced NFkB p65 translocation, primary screen, imaging, HUVEC, MLSMR starter and 10KST1 sets (AID 438;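 active means inhibition above 20% together with a positive visual image hit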;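 further: compound added about 3h40 before a 20 min TNFalpha stimulation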;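 on inhibition: signal is the nuclear over cytoplasmic p65 intensity ratio per well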); settings: HUVEC TNFa-induced p65 nuclear translocation; cell count: measured here: nuclei count (cytotoxicity indicator), at 2.08 µM; inhibition: at 2 µM, stronger effect = higher value, 0% TNFa-plus-vehicle, 100% no-TNFa wells
[2] = reduction of polyQ htt aggregates in cells – imaging, exon1htt(103Q)mCFP cells, high-content imaging, primary screen (AID 483;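 active means visual image review flags a hit and inhibition of aggregation exceeds 20%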;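 further: compound exposure lasted 3 days before fixation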;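 on nuclei count: percent of the per-plate median nuclei count of sample wells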); settings: exon1htt(103Q)mCFP cell line, aggregate imaging, at 2 µM; inhibition of aggregation: stronger effect = higher value; nuclei count: measured here: cell count, toxicity
[3] = endothelial E-selectin expression blockers – imaging, HUVEC, immunofluorescence, MLSMR starter and 10KST1 sets, primary screen (AID 487); settings: HUVEC TNFalpha-induced E-selectin immunofluorescence imaging, at 2 µM; inhibition: stronger effect = higher value; nuclei count: measured here: cell number, toxicity;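 on inhibition: signal is fraction of cell area covered by stained E-selectin grains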;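 on nuclei count: 100% = median nuclei count of all wells on the same plate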
[4] = biological target: Voltage-gated potassium channel subunit beta-2 (Rattus norvegicus) (UniProt P62483); experiment: inhibitors of rat Kvbeta2 reductase activity – biochemical, NADPH fluorescence, primary screen (AID 622;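 active means fluorescence slope higher than the sample average by over 3 SD, cut at about -0.22 in these data, passing the limit was not always enough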;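 further: slope of raw intensity against log time taken from 70 to 1610 s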); settings: recombinant KvBeta, 4-cyanobenzaldehyde reduction, at 10 µM, stronger effect = higher value
[5] = biological target: Voltage-gated potassium channel subunit beta-2 (Rattus norvegicus) (UniProt P62483); experiment: enhancers of rat Kvbeta2 NADPH turnover – biochemical, NADPH fluorescence, primary screen (AID 623;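 active means NADPH fluorescence slope more negative than the mean of all samples by about 3 SD, 99.7% confidence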;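 further: fluorescence intensity change per second fitted from 20 to 320 s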); settings: Recombinant KvBeta, NADPH fluorescence decrease slope, 10 min; at 10 µM; stronger effect = lower value
[6] = biological target: Alpha-2C adrenergic receptor (Homo sapiens) (UniProt P18825); experiment: compounds altering alpha2C-coupled GIRK flux – cell-based, HEK293 alpha2C/GIRK1/2, thallium flux, primary screen (AID 624;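 active means fluorescence slope after compound addition differing from the mean of all screened samples at 99.7% confidence, in either direction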;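 further: slope of fluorescence ratio to pre-addition baseline per second over 15 to 24 s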); settings: thallium flux BTC fluorescence, at 10 µM, actives lie on both sides
[7] = blockers of RIG-like receptor reporter activation – cell-based, Sendai virus stimulus, luciferase, 10K MLSCN set, TLR/RLR signaling modifier project, primary screen (AID 602276;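 active means inhibition at or above 50% at 10 µM; inactive means inhibition below 50%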;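 further: firefly luciferase from ISG56 promoter only with Renilla not read in this screen; 0% = Sendai virus plus DMSO and 100% = medium plus DMSO without virus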); settings: HEK293 RL24 IRF3 luciferase reporter, at 10 µM, stronger effect = higher value
[8] = TLR3 IRF3 reporter activation blockers – cell-based, poly I:C stimulus, luciferase, 10K MLSCN set, primary screen (AID 602277;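 active means inhibition of the reporter signal at or above 50%; inactive means inhibition below 50%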); settings: HEK293-TLR3 RL24 IRF3 luciferase reporter, at 10 µM, stronger effect = higher value

Chain of Alpha-2C adrenergic receptor (Homo sapiens) (P18825 whole entry, looked up): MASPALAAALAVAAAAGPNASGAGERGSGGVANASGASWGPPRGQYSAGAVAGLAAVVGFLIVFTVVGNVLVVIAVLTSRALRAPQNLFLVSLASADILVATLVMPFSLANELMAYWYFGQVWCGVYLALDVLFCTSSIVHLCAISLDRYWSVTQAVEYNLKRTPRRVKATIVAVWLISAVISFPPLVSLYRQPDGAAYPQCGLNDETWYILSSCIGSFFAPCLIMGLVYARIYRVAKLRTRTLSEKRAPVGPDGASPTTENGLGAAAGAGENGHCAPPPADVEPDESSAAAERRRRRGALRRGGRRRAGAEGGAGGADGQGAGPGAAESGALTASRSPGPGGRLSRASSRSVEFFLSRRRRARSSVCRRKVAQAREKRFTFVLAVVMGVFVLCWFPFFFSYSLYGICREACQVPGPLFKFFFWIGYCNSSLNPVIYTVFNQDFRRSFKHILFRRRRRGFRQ
Chain of Voltage-gated potassium channel subunit beta-2 (Rattus norvegicus) (P62483 whole entry, looked up): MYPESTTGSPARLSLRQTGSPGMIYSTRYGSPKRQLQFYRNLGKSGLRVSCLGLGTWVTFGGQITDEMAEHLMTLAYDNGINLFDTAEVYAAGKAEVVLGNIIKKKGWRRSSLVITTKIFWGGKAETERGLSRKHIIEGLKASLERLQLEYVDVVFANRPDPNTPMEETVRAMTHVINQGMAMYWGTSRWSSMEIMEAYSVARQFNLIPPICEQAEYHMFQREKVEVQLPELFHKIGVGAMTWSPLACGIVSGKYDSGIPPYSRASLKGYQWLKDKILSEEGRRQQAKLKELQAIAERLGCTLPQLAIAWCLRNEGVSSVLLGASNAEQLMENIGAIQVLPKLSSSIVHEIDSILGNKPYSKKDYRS

| SMILES | cell count [1] | inhibition [1] | inhibition of aggregation [2] | nuclei count [2] [%] | inhibition [3] | nuclei count [3] [%] | fluorescence slope [4] | NADPH fluorescence slope [5] | slope [6] | inhibition [7] | inhibition [8] |
| --- | --- | --- | --- | --- | --- | --- | --- | --- | --- | --- | --- |
| Cc1ccccc1OCc1nnc2n1CC(C)S2 (stereo not drawn) | 547 | 6.8% (inactive) | -4.9% (inactive) | 131 | -53.4% (inactive) | 105 | -0.562 (inactive) | -4e-05 (inactive) | 0.00737 (inactive) | 8.61% (inactive) | 13.6% (inactive) |
| CC(NC(=O)c1cc2c(=O)n(C)c3ccccc3c2n1C)c1ccc2c(c1)OCCO2 (stereo not drawn) | 798 | -4.4% (inactive) | 3.3% (inactive) | 139 | -41.1% (inactive) | 107 | -0.623 (inactive) | -2.2e-05 (inactive) | 0.00677 (inactive) | 4.73% (inactive) | 4.98% (inactive) |
| CCOC(=O)N1CCN(C(=O)CSc2ncnc3ccccc23)CC1 | 747 | -1.6% (inactive) | -8.8% (inactive) | 120 | -10.3% (inactive) | 115 | -0.525 (inactive) | -2.4e-05 (inactive) | 0.00632 (inactive) | 1.11% (inactive) | -8.53% (inactive) |
| CCCOc1ccc2ccccc2c1/C=N/n1cnnc1 | 209 | 4.6% (inactive) | -0.3% (inactive) | 89.4 | -4.9% (inactive) | 89.2 | -0.31 (inactive) | -1.6e-05 (inactive) | 0.008 (inactive) | 7.93% (inactive) | 3.78% (inactive) |
| Cc1nc2ccc(S(=O)(=O)NCC(=O)N3CCc4ccccc4C3)cc2s1 | 439 | 2.7% (inactive) | 1.5% (inactive) | 91.2 | -4.9% (inactive) | 119 | -0.563 (inactive) | 3.2e-05 (inactive) | 0.00627 (inactive) | -4.3% (inactive) | -28.9% (inactive) |
| COc1cc(C2c3c(oc4c(C)cc(C)cc4c3=O)C(=O)N2Cc2cccnc2)ccc1O (stereo not drawn) | 627 | -2.7% (inactive) | 0.2% (inactive) | 107 | 12.8% (inactive) | 99.8 | -0.476 (inactive) | -3.3e-05 (inactive) | 0.00579 (inactive) | 16.4% (inactive) | 21.2% (inactive) |
| Cc1ccc(S(=O)(=O)NC(C)C(=O)Nc2ccc(C(N)=O)cc2)cc1 (stereo not drawn) | 707 | 1.6% (inactive) | 1.1% (inactive) | 77.4 | -22.5% (inactive) | 105 | -0.521 (inactive) | 1.6e-05 (inactive) | 0.0049 (inactive) | -2.81% (inactive) | 2.56% (inactive) |
| CSc1cccc(NC(=O)C2CCN(S(=O)(=O)c3ccc(F)cc3)CC2)c1 | 376 | -0.2% (inactive) | 10.8% (inactive) | 104 | -69.1% (inactive) | 115 | -0.353 (inactive) | 5.7e-05 (inactive) | 0.00752 (inactive) | 16.9% (inactive) | 39.3% (inactive) |
| COc1ccc(OC)c(C2C(C(=O)Nc3ccc(F)cc3)=C(C)Nc3nc(CCCO)nn32)c1 (stereo not drawn) | 666 | 7.1% (inactive) | -11.2% (inactive) | 117 | -44% (inactive) | 109 | -0.427 (inactive) | 8.4e-06 (inactive) | 0.00613 (inactive) | 0.814% (inactive) | 11.9% (inactive) |
| O=C(CNC(=O)c1cc2ccccc2o1)NCc1cccs1 | 420 | 3.6% (inactive) | -2.1% (inactive) | 107 | -57.3% (inactive) | 112 | -0.469 (inactive) | -1.5e-06 (inactive) | 0.0103 (inactive) | 5.59% (inactive) | 16.2% (inactive) |
| O=C(c1ccccc1Oc1nnnn1-c1ccccc1)N1CCOCC1 | 315 | -0.9% (inactive) | -13.9% (inactive) | 107 | -73.9% (inactive) | 113 | -0.269 (inactive) | 2e-05 (inactive) | 0.00699 (inactive) | 9.07% (inactive) | 21.2% (inactive) |
| CC(NC(=O)COc1ccc(Br)cc1)C(=O)O (stereo not drawn) | 434 | 6% (inactive) | 4.7% (inactive) | 100 | -149% (inactive) | 136 | -0.439 (inactive) | -1.3e-05 (inactive) | 0.00364 (inactive) | 10.1% (inactive) | 24.7% (inactive) |
| Cc1nnc(SCC(=O)Nc2nccs2)s1 | 501 | -10.8% (inactive) | 12.1% (inactive) | 116 | -0.9% (inactive) | 115 | -0.413 (inactive) | -7.7e-05 (inactive) | 0.00513 (inactive) | -7.71% (inactive) | -7.69% (inactive) |
| Cn1c(=O)cc(OCCCC(=O)Nc2ccc3c(c2)OCCO3)c2ccccc21 | 361 | -3.3% (inactive) | -4.7% (inactive) | 101 | -8.1% (inactive) | 113 | -0.511 (inactive) | -1.4e-05 (inactive) | 0.00629 (inactive) | -5.46% (inactive) | -1.3% (inactive) |
| CCCC(=O)N(c1ccc2oc(=O)sc2c1)S(=O)(=O)c1ccccc1 | 318 | 3.5% (inactive) | -12.8% (inactive) | 104 | -45.1% (inactive) | 80 | -0.61 (inactive) | -2.4e-05 (inactive) | 0.00625 (inactive) | 14.8% (inactive) | 17.5% (inactive) |
| CC(C)Nc1ncnc2c1cnn2-c1ccccc1 | 681 | -6.7% (inactive) | -56.3% (inactive) | 3.7 | -1.2% (inactive) | 114 | -0.589 (inactive) | -2e-05 (inactive) | 0.00563 (inactive) | -54.7% (inactive) | -180% (inactive) |
| Cc1ccc2cc(C(c3nnnn3CC3CCCO3)N3CCCC4(CCCCC4)C3)c(=O)[nH]c2c1 (stereo not drawn) | 715 | 0.8% (inactive) | 23.8% (inactive) | 106 | -34% (inactive) | 112 | -0.618 (inactive) | -3.7e-05 (inactive) | 0.00614 (inactive) | 10.5% (inactive) | 16.9% (inactive) |
| CCC1Oc2ccc(C)cc2N(CC(=O)N(Cc2cccnc2)Cc2ccc(C)o2)C1=O (stereo not drawn) | 685 | -5.5% (inactive) | 13.1% (inactive) | 93.4 | -9.6% (inactive) | 103 | -0.599 (inactive) | -5e-05 (inactive) | 0.00383 (inactive) | 17.7% (inactive) | 24.3% (inactive) |
| CCOC(=O)N1CCN(CC(O)COc2ccccc2C(C)CC)CC1 (stereo not drawn) | 631 | -12.4% (inactive) | 0.6% (inactive) | 100 | -35.9% (inactive) | 122 | -0.612 (inactive) | -1.6e-05 (inactive) | 0.00663 (inactive) | 10.8% (inactive) | 35.4% (inactive) |
| CCCCN(C(=O)c1ccc(Cl)cc1)C1CC2CCC(C1)N2C (stereo not drawn) | 588 | 6.5% (inactive) | 5.4% (inactive) | 114 | -93.1% (inactive) | 116 | -0.561 (inactive) | -6.5e-05 (inactive) | 0.0056 (inactive) | -6.18% (inactive) | 35.3% (inactive) |
| Cc1cc(C(=O)COC(=O)C2COc3ccccc3O2)c(C)n1CC1CCCO1 (stereo not drawn) | 460 | 0.5% (inactive) | 19.3% (inactive) | 81.4 | -126% (inactive) | 119 | -0.373 (inactive) | -4.2e-05 (inactive) | 0.00612 (inactive) | 6.89% (inactive) | 22.4% (inactive) |
| CCOc1ccccc1N1Cc2cc(C)c(C)cc2C1 | 576 | 2.9% (inactive) | 22.5% (inactive) | 110 | -9% (inactive) | 118 | -0.543 (inactive) | 1.2e-05 (inactive) | 0.00798 (inactive) | -0.273% (inactive) | -2.86% (inactive) |
| COc1ccc2nc3oc(C(=O)NC4CCN(Cc5ccccc5)CC4)cc3cc2c1 | 237 | -1.3% (inactive) | -19% (inactive) | 107 | -9.9% (inactive) | 110 | -0.122 (active) | -8.2e-06 (inactive) | 0.00404 (inactive) | -32.2% (inactive) | -53.8% (inactive) |
| CCCN(CC1CC1)C(=O)Nc1ccccc1C | 693 | -11.6% (inactive) | 9.8% (inactive) | 101 | -32.9% (inactive) | 103 | -0.529 (inactive) | 3.7e-05 (inactive) | 0.00657 (inactive) | -4.1% (inactive) | -19% (inactive) |
| CCOC(=O)C(C)n1cnc2c(nnn2Cc2ccc(C)cc2)c1=O (stereo not drawn) | 618 | -3.7% (inactive) | 6% (inactive) | 91.7 | -1.8% (inactive) | 86.9 | -0.503 (inactive) | -0.000137 (inactive) | 0.00481 (inactive) | 16.6% (inactive) | 20.1% (inactive) |
| COc1ccc(CNC(=O)c2cnc3n(c2=O)CCS3)cc1 | 591 | -6.4% (inactive) | 15.6% (inactive) | 97.2 | 15.6% (inactive) | 95.7 | -0.369 (inactive) | 4e-05 (inactive) | 0.00542 (inactive) | 10.9% (inactive) | 29.1% (inactive) |
| Nc1cc(=O)[nH]c(SCC(=O)Nc2ccc(Br)cc2)n1 | 825 | 8.2% (inactive) | -2.2% (inactive) | 108 | 18.9% (inactive) | 128 | -0.507 (inactive) | 4.3e-05 (inactive) | 0.00582 (inactive) | 1.99% (inactive) | 4.12% (inactive) |
| COc1ccccc1CNC(=O)Nc1cccs1 | 546 | -6.3% (inactive) | 9.4% (inactive) | 118 | -30.8% (inactive) | 123 | -0.45 (inactive) | 8.3e-06 (inactive) | 0.0111 (inactive) | -0.521% (inactive) | -0.402% (inactive) |
